Source: PubChem
Compounds with a hit are over-represented: about 5.7% of the library has one in this group of screens.
HEK293 tox = qHTS of GLP-1 Receptor Inverse Agonists: Cytotox Screen; HEK293 cAMP-luciferase reporter cells, luminescence, 24 h; Potency, µM (top dose mostly 38.3 µM), for the others: at the highest dose activity change, negative = inhibition, hits mostly inhibitors; 0.13% of 410,000 active; AID 624418, 2012;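 note: loss of luciferase light is scored as toxicity; potency is the fitted concentration of half-maximal effect; % is set by controls: 0 for no effect and ±100 for the full control effect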
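Compound-treated cells are incubated 24 hr at 37 deg C under 5% CO2 after a 12 hour attachment period, then luciferase detection reagent is added and luminescence is measured following 12 min at room temperature; lowered signal indicates toxicity.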
DRD3 antagonist = qHTS of D3 Dopamine Receptor Antagonist: qHTS. max response, negative = inhibition, %. 2.5% of 360,000 active. AID 652054, 2013. D3R cells, DiscoveRx beta-arrestin luminescence, antagonist mode; stronger effect = lower value. D(3) dopamine receptor (Homo sapiens), P35462; in the data active = max response below about -50%; inconclusive = no clear call, values can overlap the other calls; note: % is set by controls: 0 for no effect and ±100 for the full control effect
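Cells expressing the human receptor were seeded at 1500 cells/well, incubated overnight at 37 degrees C in 5% CO2, then exposed to library compounds with dopamine controls for 90 minutes at 37 degrees C before luminescent detection.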
GLP-1R agonist = qHTS of GLP-1 Receptor Agonists; HEK293 GLP-1R CRE-luciferase, luminescence, 4-6 h; cells express a hypersensitive GLP-1R form; Potency, µM (titrated, usually from 45.6 µM), inactives show at the highest dose activation, actives largely listed as activators; 0.007% of 380,000 active; Glucagon-like peptide 1 receptor (Homo sapiens), P43220; note: potency is the fitted concentration of half-maximal effect; % of control where 0% means no effect
GLP-1R inv ag = qHTS of GLP-1 Receptor Inverse Agonists (Inhibition Mode); HEK293 GLP-1R CRE-luciferase, luminescence, 24 h; GLP-1R form is constitutively active; Potency, µM (titrated, usually from 38.3 µM), inactives show at the highest dose activity change, negative = inhibition, actives largely listed as inhibitors; AID 624417, 2012; 1.6% of 410,000 active; note: potency is the fitted concentration of half-maximal effect; % is set by controls: 0 for no effect and ±100 for the full control effect; nearly all actives have a fitted effect of over 55% in size
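Cells are plated, allowed 12 hours at 37 deg C, then treated with compounds for 24 hr before luciferase detection reagent is added and luminescence is read after 12 min at room temperature. The HEK293 line carries constitutively active GLP-1R with a cAMP-responsive reporter.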
ClpP mod = qHTS Assay for Activators of ClpP | ATP-dependent Clp protease proteolytic subunit (Bacillus subtilis (strain 168)), P80244 | purified B. subtilis ClpP, FRET peptide cleavage, 20 min | Potency, µM (top dose mostly 57.5 µM), for inactives: at the top dose activity change, negative = active | 1.9% of 340,000 active | AID 651965, 2013; active = well fitted falling curve with a large enough effect; inconclusive = small, poorly fitted or top-dose-only effect; inactive = no such curve, though single readings can be large or run the other way; note: potency is the fitted concentration of half-maximal effect; the source files actives as falling curves though it sought activators and does not explain the sign; nearly all actives have a fitted effect of over 65% in size
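ClpP 10 microg/mL final, pH 8 Tris/KCl buffer with BSA, glycerol, Tween-20; compound pinned in; FRET-FV substrate; RT 20 min; Ex320/Em430; ΔFRET vs ADEP 5.8 microM, DMSO, no enzyme.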
DRD3 agonist = qHTS of D3 Dopamine Receptor Agonist: qHTS. D(3) dopamine receptor (Homo sapiens), P35462. D3R DiscoveRx beta-arrestin cells, luminescence, 90 min. max activation, %. 0.58% of 410,000 active; in the data active = max activation above about 30%; note: 0% is about no effect
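Agonist mode: compounds and dopamine controls were applied to plated cells for 90 min at 37 degrees C after an overnight attachment at 1500 cells/well. Luminescent read-out followed 30 - 60 minutes at room temperature with DiscoveRx detection reagent.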
Starred values were filed as active, the others as inactive; ? = inconclusive; / = not tested or not shown; [ ] = dose if it differs, or a comment. Unless noted, calls come from the whole dose curve; as a rule, active = well fitted curve in the direction sought with a large enough effect; inconclusive = small, poorly fitted or top-dose-only effect, or another doubt; inactive = no such curve, though single readings can be large; an effect the other way counts as inactive or inconclusive.

SMILES | HEK293 tox | DRD3 antagonist | GLP-1R agonist | GLP-1R inv ag | ClpP mod | DRD3 agonist
CC1CCN(CCOc2ccc(Cl)c(Cl)c2)CC1 | 12% | -51* | -1% | ? | 0% | 1
O=C(CCN1CCCCCC1)Nc1ccc(F)c(F)c1 | -1% | -62* | 4% | -8% | -1% | -12
COc1cc(C2C(C(=O)c3ccco3)=C(O)C(=O)N2c2cc(C)on2)cc(Br)c1O (stereo unspecified) | -15% | -73* | -2% | 3% | 1% | -13
CCN(CC(=O)NC1CCS(=O)(=O)C1)S(=O)(=O)c1ccc2ccccc2c1 (stereo unspecified) | -1% | 5 | -1% | 0% | 25µM* | 3
O=C1c2ccccc2NC2CCCCCN12 (stereo unspecified) | -8% | 12 | 2% | 5% | 13µM* | 0
NS(=O)(=O)c1ccc(NC(=S)N2CCN(Cc3ccc(Cl)c(Cl)c3)CC2)cc1 | -4% | -12 | 5% | 8.9µM* | / | 8
CCCN(CC1CC1)C(=S)NC(=O)c1cc(Br)ccc1Cl | 3.2µM* | 0 | -4% | -79% | -3% | 2
Cc1cc(N2C(=O)C(O)=C(C(=O)c3ccco3)C2c2cccc(Cl)c2)no1 (stereo unspecified) | -14% | 1 | -2% | -26% | -1% | 10
COc1ccc(OCCCN2CCCC(C)C2)cc1 (stereo unspecified) | -9% | -60* | 6% | 7% | 2% | -15
CCOC(=O)[C@H]1[C@H]2COc3ccc(Cl)cc3[C@@H]2N2C(=O)c3cc(Br)ccc3NC(=O)[C@@]12C | 1% | -10 | -2% | 3.5µM* | 0% | 5
O=C(c1cc(C2CC2)nn1-c1ccccc1)N1CCN(Cc2ccccc2F)CC1 | 1% | -27 | 0% | 8.9µM* | -1% | -19
CCOC(=O)c1ccc(NC(=O)c2sc3nc(N4CCOCC4)c4c(c3c2N)CCCC4)cc1 | 19% | 11 | -6% | -7% | 4% | 5
OC(CN1CCCC1)c1ccccc1 (stereo unspecified) | / | / | / | / | -1% | /
O=C(CCCc1ccccc1)Nc1ccnn1C1CCN(Cc2ccccc2)CC1 | 2% | -3 | -2% | ? | 2% | -15
O=C(NNC(=O)c1ccccc1-c1ccccc1C(=O)O)c1ccccc1 | -2% | 5 | 4% | 16% | / | 1
O=C(/C=C/c1ccc([N+](=O)[O-])cc1)c1ccccc(=O)c1O | ? | -107* | 1% | -6% | 2% | -22
O=[N+]([O-])c1ccc(O)c(-c2nn[nH]n2)c1 | -11% | -12 | -35% | 6% | 25µM* | -15
COc1ccc(/C=C\c2onc(C)c2S(=O)(=O)N2CCC(C(=O)Nc3cccc(Cl)c3)CC2)cc1 | 0% | / | / | -17% | -9% | 62*
COCCCNC(=O)CSc1nc(-c2ccccc2)[nH]c1-c1ccc(C)cc1 | 4% | / | / | -13% | 25µM* | -16
NC(=O)c1c(-c2cccs2)csc1N | -22% | -54* | 1% | 0% | 0% | 4
CCCC(=O)NC(=S)Nc1ccc(S(=O)(=O)N2CCc3ccccc32)cc1 | -30% | ? | 19% | 8.9µM* | -1% | -26
CCc1ccccc1NC(=O)Nc1ccc2snnc2c1 | -4% | / | -7% | ? | -3% | 0
Cc1ccc([N+](=O)[O-])c(OCCn2cnc3ccccc32)c1 | -4% | -18 | 2% | 2% | 0% | -18
NCCCC[C@H](N)C(=O)O | / | / | / | / | / | 11
COc1cccc(C2CC(C(F)(F)F)n3nc(C(=O)Nc4c(C)n(C)n(-c5ccccc5)c4=O)cc3N2)c1 (stereo unspecified) | -14% | -87* | 1% | ? | / | 5
SMILES | HEK293 tox | DRD3 antagonist | GLP-1R agonist | GLP-1R inv ag | ClpP mod | DRD3 agonist
Cc1ccc2ncnc(-c3ccccc3)c2c1 | 4% | 20 | 12% | 16% | -1% | 9
CN(c1ccc(Cl)cc1)c1cc2c(c3c1ccn3C)C1CCC2C1 (stereo unspecified) | 6% | 7 | -2% | ? | -24% | -1
Cc1ccc(C)c(N2CCN(S(=O)(=O)c3ccc(-c4cnc(C5CC5)o4)cc3)CC2)c1 | -19% | / | / | ? | ? | -18
CC(=O)N1CCc2cc(S(=O)(=O)NC(CC(C)C)C(=O)NCCc3ccccc3)ccc21 (stereo unspecified) | 0% | / | / | 3% | 0% | 6
COc1ccc(C2CC(=O)Oc3c(C(CCN4CCCCC4)c4ccc(N(C)C)cc4)c(OC)cc(OC)c32)cc1 (stereo unspecified) | -13% | -58* | -5% | -9% | 1% | -3
CCCCN1C(=O)/C(=c2\sc3nc(=O)c(-c4ccccc4)nn3c2=O)c2ccccc21 | 0% | -69* | -10% | 11% | -2% | 3
Cc1ccc2oc(=O)c3cc(C(=O)N4CCN(c5ccccc5)CC4)sc3c2c1 | -2% | / | 0% | 6% | 1% | -1
Cc1ccc(-c2nc3scc(CCNS(=O)(=O)c4c(C)noc4C)n3n2)cc1 | 3% | / | / | -9% | 0% | -11
COCCCN1C(=O)C(CC(=O)NCc2cccs2)CC(C(=O)N2CCCCCC2)=C1C (stereo unspecified) | / | / | / | / | 0% | /
COCCNC(=O)CN1C(=O)CCn2nc(-c3cn(C)c4ccccc34)cc21 | 12% | / | / | 2% | -11% | -13
O=C(Nc1cccc(OC(F)(F)F)c1)C1Cc2c(-c3ccc4c(c3)OCO4)ccnc2O1 (stereo unspecified) | -4% | -55* | -3% | ? | 5% | -9
CCC(=O)Nc1ccc(N2CCN(C(=O)c3cccs3)CC2)cc1 | 1% | -23 | 8% | -9% | -1% | -2
O=C(CSC1=NCCN1)Nc1cccc(C(F)(F)F)c1 | -1%[7.66 µM] | -65* | 0% | -19%[7.66 µM] | ? | -11
COc1cccc2c1Oc1ncccc1N(C(=O)CCC(=O)NC(C)C)C2 | 2% | / | / | 5% | -1% | 2
O=C(OCc1cc(=O)n2c3c(sc2n1)CCCC3)c1cccc(NC(=O)c2ccccc2F)c1 | 5% | / | / | -19% | -12% | -10
C#CCOCCOCCOCCNc1nc(N2CCN(C(=O)CCCCCCCCCCNC(=O)[C@H]([C@@H](C)CC)n3cc(CCCCCN)nn3)CC2)nc(N2CCN(C(=O)CCCCCCCCCCNC(=O)[C@H](CCCCN)n3cc(CCCC(=O)O)nn3)CC2)n1 | 1% | -4 | 1% | 8% | -21% | 42*
c1ccc(C(OC2CCCN(CCc3ccc4c(c3)OCO4)C2)c2ccccc2)cc1 (stereo unspecified) | / | / | -1% | / | / | /
